# Test results reported in PubChem BioAssay (NCI).
# Values joined by “and” are separate entries in the source; they are usually repeats but may differ in a detail not shown here. Equal values may be shown once. Compounds without any hit were thinned out: in the full panel of roughly 83,000, 20% have a hit.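 Treatment: one concentration, 48 hours, 96-well format. Scoring: percent growth, with anything below 10 considered active.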 Unmarked numbers belong to inactive results. Active and inactive are the calls of the source.
# Test system: MDA-MB-468 breast
# Assay: NCI-60 one-dose screen, 48 h (100 = growth as untreated, 0 = no growth, -100 = all killed)
# Conditions: 10 µM unless noted
row,SMILES,growth
1,COc1ccc(-c2csc3c2-n2cccc2C3=O)cc1O,-5.84% (active)
2,O=C1/C(=C\c2cccn2Cc2ccc(Cl)cc2)c2ccccc2N1c1c(Cl)cccc1Cl,-27.9% (active)
3,CCCCN(C)N=Nc1ccc(C(N)=O)cc1,102%
4,CCc1nc2cc(F)c(/C=C/C(=O)NO)cc2c(=O)n1CCc1ccccc1,4.28% (active)
5,CCOC(=O)C1=NN(c2ccccc2)C2=NC(=O)/C(=C\c3cn(-c4ccccc4)nc3-c3cc4ccccc4o3)C(=O)N12,111%
6,COc1cc(-c2csc(NC(=O)Nc3ccc(C(F)(F)F)cc3)n2)cc(OC)c1OC,-8.63% (active)
7,Cc1ccc(C(=O)c2ccc(CC(=O)N/N=C/c3cccc(O)c3O)n2C)cc1,54.9%
8,COc1cnc2c(c1)C(=O)c1c-2n(CCCN2CCC(N)CC2)c(=O)c2cc([N+](=O)[O-])ccc12,74%
9,CCOC(=O)n1cc(-c2nonc2-c2cn(C(=O)OCC)c3ccc(Br)cc23)c2ccccc21,85.9%
10,COc1ccc(-c2cc(-c3cn(-c4cccc(Cl)c4)nc3-c3ccc(OC)cc3)on2)cc1,88.9%
11,O=C(O)c1cccc2c1Cc1cc([N+](=O)[O-])ccc1-2,113%
12,S=C1SCN(Cc2cccs2)CN1Cc1cccs1,40.4%
13,CCOc1cc(/C=N\NC(=O)N/N=C/c2ccc(O)c(OCC)c2)ccc1O,3.75% (active)
14,Cc1ccc(S(=O)(=O)N2CCc3ccc(O)c4c3C2CCc2ccccc2-4)cc1 (centres undefined),106%
15,COc1ccccc1/C=C1\COc2ccc(O)cc2C1=O,68.7%
16,O=C(O)COc1ccc(Cl)c(Cl)c1,99.5%
17,CC(=O)Nc1cc2c3c(cccc3c1)-c1ccccc1-2,108%
18,CCN(CC)CCCC(C)Nc1c2c(nc3ccc(OC)cc13)CCCC2 (centres undefined),98.8%
19,CC(C)(C)C(=O)/C=c1/[nH]c(=O)/c(=C/c2ccccc2O)s1,17.2%
20,CC(C)(C)c1cc(/C=N\NC(=O)/C=C/C=C/c2ccc3c(c2)OCO3)c(O)c(C(C)(C)C)c1,70.7%
21,O=C(Nc1ccc(-n2cc(-c3ccncc3)c(-c3ccc(O)c(Cl)c3)n2)cc1)Nc1cccc(Cl)c1Cl,43.5%

row,SMILES,growth
1,COc1ccc(C(=O)CSc2nccc(Nc3ccc(C(=O)O)cc3)n2)cc1,104%
2,O=C(COc1ccc(C2SCC(=O)N2c2ccccc2)cc1)c1ccccc1 (centres undefined),85.3%
3,O/N=C(/c1ccccc1)c1ccc2c3c(cccc13)CC2,57.5% and 59.8%
4,C#Cc1cccc(Nc2nc3ccc([N+](=O)[O-])cc3nc2Nc2cccc(C#C)c2)c1,-45.9% (active)
5,CCOC(=O)c1cc(C(=O)c2cc(OC)cc(OC)c2)n2ncc3ccccc3c12,8.22% (active)
6,CC(C)N(C(=O)c1ccccc1)C(C)C,86.2%
7,COc1cc(/C=C2\C(=O)Nc3ccc(Br)cc32)cc(OC)c1OC,16.9%
8,Cc1ccc(C(=O)Nc2ccc(CN3CCN(C)CC3)c(C(F)(F)F)c2)cc1C#Cc1cnc(N)c2ccc(F)cc12,-79.2% (active)
9,O=C(c1ccc(O)c(Br)c1)c1ccc(O)c(Br)c1,106%
10,CCOC(=O)c1c(NCC(=O)Nc2cccc([N+](=O)[O-])c2)sc2c1CCCC2,-77.2% (active)
11,COC(=O)c1sc(-c2ccc(C)cc2)cc1O,99.5%
12,Cc1c(C(=O)OCCO)cc(-c2ccc(Cl)cc2)n1-c1ccc(Cl)cc1Cl,56.5%
13,O=C(CSc1nc2sc3c(c2c(=O)n1-c1ccccc1)CCCCC3)N/N=C/c1cccc([N+](=O)[O-])c1,19.2%
14,CNC(=O)c1cc(Oc2ccc(NC(=O)Nc3ccc(Cl)c(OC4CCCCC4)c3)c(F)c2)ccn1,15.5%
15,COc1ccc(-c2cc(-c3cccs3)n(N=O)c(=O)c2C#N)cc1,99.5%
16,O=C(O)[C@@H](Cc1ccc2ccccc2c1)NC(=O)n1c2ccccc2c2ccccc21,11.9%
17,CC(C)(C)n1cc(-c2ccnc(NCCCNS(=O)(=O)c3ccc(C(F)(F)F)cc3)c2)c(-c2cccc(O)c2)n1,11.8%
18,C=CC(=O)Nc1ccc(Nc2nccc(-c3ccc(N4CCCC4)c(C#N)c3)n2)cc1,-9.73% (active)
19,Cn1c2ccccc2c2nnc(N/N=C/c3ccccn3)nc21,-25.1% (active)
20,COc1cc(OC)cc(-c2ccc(-c3ccc(C(=N)N)cn3)o2)c1,-69.9% (active)
21,COc1cc(/C=N/NC(=O)c2ccc(C)nc2)cc(OC)c1OC,98.5%

row,SMILES,growth
1,N#CC1C(c2ccc(Cl)cc2)=Nc2c(c(-c3ccccc3)nn2-c2ccccc2)C12C(=O)Nc1ccc(Cl)cc12 (centres undefined),26.3%
2,CC(=O)O[C@@H]1C[C@]2(C(C)C)O[C@@]1(C)[C@@H]1CCC(C)=C1[C@@H]2OC(=O)/C=C/c1ccccc1,81.5%
3,COc1ccc(C2NC(=O)C(C#N)c3c2sc2c(F)cccc32)cc1 (centres undefined),33.7%
4,NCCCNc1nc2ccccc2c2c(=O)c3cc(OC(F)(F)F)ccc3sc12,-69.8% (active)
5,COc1cc(Br)c(OC)cc1Br,95.5%
6,CCCCCCCCCCCCCCCCCCOc1ccccc1CCCOP(=O)(O)OCC[N+](C)(C)C,77.3%
7,Oc1ccc(O)c(-[n+]2ccccc2)c1,91.8%
8,N#Cc1c(-c2ccc(Cl)cc2)cc(-c2cc(O)ccc2O)nc1N,19.4%
9,Nc1ccccc1NC(=O)c1ccc(CN2CCC/C(=C\c3cccc(Cl)c3)C2=O)cc1,-10.1% (active)
10,COc1ccc(NC(=S)/N=c2\oc3c(OC)cccc3cc2-c2cc3ccccc3[nH]2)cc1,82.1%
11,O=c1ccccc(-c2ccc(Br)cc2)c1O,12.3%
12,C[C@]12CCc3nc(Nc4ccccc4)sc3C1=CC[C@@H]1[C@@H]2CC[C@]2(C)/C(=N/NC(N)=S)CC[C@@H]12,14.9%
13,CCOc1ccc(NC2=C(Cl)C(=O)c3ccccc3C2=O)cc1,64.9%
14,C=C(CNCCc1ccc(O)cc1)[C@@H]1CC[C@]2(COC3CCCCO3)CC[C@]3(C)[C@H](CC[C@@H]4[C@@]5(C)CCC(N)C(C)(C)[C@@H]5CC[C@]43C)[C@@H]12 (some centres undefined),-85.6% (active)
15,Clc1ccc2c(c1)nnn1c3ncccc3c(Br)c21,76.1%
16,CC[N+](CC)=c1ccc2nc3c(cc(NCc4ccccc4)c4ccccc43)oc-2c1,-88.7% (active)
17,COc1cc2ncnc(Oc3cccc(NC(=O)Nc4cc(C(C)(C)C(F)(F)F)on4)c3)c2cc1OC,12.4%
18,Nc1ncc(-c2ccc3ncnc(N4CCc5ccc(Cl)cc54)c3c2)cc1C(F)(F)F,-36% (active)
19,Cc1nc2cncc(C#Cc3cncc(C(=O)Nc4ccc(CN5CCN(C)CC5)c(C(F)(F)F)c4)c3)c2nc1C,37.3%
20,Cn1ccnc1C(=O)/C=C/c1ccc(CNC(=O)c2c(F)c(F)c(F)c(F)c2F)cc1,26.8%
21,Cc1cn(C)cn1,112%

row,SMILES,growth
1,CCOC(=O)/C=C1\SC(=Nc2ccc(C#N)cc2)N(CCN2C(=O)/C(=C/C(=O)OCC)SC2=Nc2ccc(C#N)cc2)C1=O,55.3%
2,CCN(CC)Cc1cc(Nc2ccnc3cc(Cl)ccc23)cc(-c2ccc(Cl)cc2)c1O,5.28% (active)
3,CC(C)(Sc1cc(C(C)(C)C)c(O)c(C(C)(C)C)c1)Sc1cc(C(C)(C)C)c(OC(=O)CCC(=O)O)c(C(C)(C)C)c1,47.4%
4,Cc1c(-c2cnc3ccc(Cl)cc3c2C(=O)O)nnn1-c1ccc(Cl)cc1,110%
5,CC[C@H](CC[C@@H](C)[C@H]1CC[C@H]2[C@@H]3CC[C@@H]4CC(=O)/C(=C\c5ccncc5)C[C@]4(C)[C@H]3CC[C@]12C)C(C)C,105%
6,Cc1cnc(Nc2ccc(N3CCN(C)CC3)cc2)nc1Nc1ccc(Cl)c(NS(=O)(=O)C(C)(C)C)c1,14.9%
7,Oc1ccc(C2OCCO2)c2cccnc12,62.4%
8,O=S(=O)(Cc1ccccc1)c1ccccc1,102%
9,N#C/C(C(=O)c1ccccc1)=C1/C(=O)Nc2ccccc21,121%
10,CC1=CC(=O)CC(C)(C)[C@@]1(O)/C=C/C(C)=C\C(=O)O,-45.1% (active)
11,O=C(O)C1C2CCC1C(O)C2 (centres undefined),97.7% and 110%
12,COc1ccc(C(c2cc(OC)c(OC)c(OC)c2)n2ccnc2)cc1O (centres undefined),15.6%
13,NS(=O)(=O)c1ccc(N2N=C(c3ccccc3)CCC2=O)cc1,96.3%
14,CCN(CC)CCCN1C(=O)c2c(c(C)c3c(oc4ccc(OC)cc43)c2C)C1=O,103%
15,COc1ccccc1NC(=O)N=Nc1c(O)[nH]c2ccccc12,86.1%
16,Cc1cc(CCNC=O)c(C)c2c1sc1ccccc12,71.4%
17,CCOC(=O)C1=C(c2ccccc2)N=C2SC=C(c3cccc([N+](=O)[O-])c3)N2C1c1ccc(O)cc1 (centres undefined),93.7%
18,CCN(CC)CCN1C(=O)c2c(c3c4ccccc4[nH]c3c3ccc4ccccc4c23)C1=O,79.5%
19,CC(C)(C)C(=O)/C=C/c1ccc([N+](=O)[O-])cc1,45.5%
20,N/C(=N\OC(=O)c1ccccc1)C(C(=O)NOC(=O)c1ccccc1)C1CCCCC1 (centres undefined),80.8%
21,O=C(Nc1cccc([N+](=O)[O-])c1)c1cc2ccccc2cc1O,-42.8% (active)
